Source: PubChem BioAssay (EPA / NIEHS)
The source made the active and inactive calls. The calls were made as follows: active = hit-call score of the fitted dose curve at least 0.9, where 1 is the maximum; inactive = score below 0.9.

The compounds below were run on Intercellular Adhesion Molecule 1 (ICAM1), ICAM1 (gene 3383) (assay: BSK_KF3CT_ICAM1: BioMAP Diversity Plus: KF3CT Assay for Intercellular Adhesion Molecule 1 (ICAM1) Biomarker Activity (AID 2283067)). Details: primary human keratinocytes with fibroblasts; actives raise or lower the signal.
Outline: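 Human keratinocyte–foreskin fibroblast co-culture was treated for 24 h. Cell-surface ICAM-1 was quantified by ELISA, fitted bidirectionally relative to DMSO. Cytotoxicity was checked in parallel cultures by SRB total-protein staining.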
With `CN(c1nccc(=O)[nH]1)C1CCN(c2nc3ccccc3n2Cc2ccc(F)cc2)CC1` the outcome was “inactive”. `CCCCCCCCCCCCCCCC(=O)OC/C=C(C)/C=C/C=C(C)/C=C/C1=C(C)CCCC1(C)C` was tested, and the outcome was “inactive”. With `CC(=O)c1c(C)c([N+](=O)[O-])c(C(C)(C)C)c([N+](=O)[O-])c1C` the outcome was “inactive”. `CC(=O)C1(C)CC2=C(CCCC2(C)C)CC1C` (centres undefined) was tested, and the AC50 was 12.3 µM (active). For `Oc1c(Cl)cc(Cl)c(Cl)c1Cc1c(O)c(Cl)cc(Cl)c1Cl`, the AC50 was 3.14 µM (active). For `CCN(CC)C(=O)N(CC)CC`, the outcome was “inactive”. With `CC1(C)C2=CCCC(C)(C)[C@]23CC[C@H]1C3` the outcome was “inactive”. For `COc1ccc(CCN2CCC(Nc3nc4ccccc4n3Cc3ccc(F)cc3)CC2)cc1`, the outcome was “inactive”. `COc1ccc(OC)c(N=Nc2c(O)ccc3ccccc23)c1` was tested, and the outcome was “inactive”. `CC(C)(C)CC(C)(C)c1ccc(OCCOCC[N+](C)(C)Cc2ccccc2)cc1` was tested, and the AC50 was 9.07 µM (active). `O=C1OC2(c3ccccc31)c1ccc(O)c(Br)c1Oc1c2ccc(O)c1Br` was tested, and the outcome was “inactive”. With `c1ccc2cc(Nc3ccc(Nc4ccc5ccccc5c4)cc3)ccc2c1` the outcome was “inactive”. For `C1=CC2C3C=CC(C3)C2C1` (centres undefined), the outcome was “inactive”. In the case of `O=C1c2ccccc2C(=O)c2c(O)ccc(O)c21`, the outcome is reported as “inactive”. `C=CC(C)(O)CCC=C(C)C` (centres undefined) was tested, and the outcome was “inactive”. For `C=C(C)C(=O)OCCOCCOCCOCCOC(=O)C(=C)C`, the outcome was “inactive”. `CS(=O)(=O)OCCCCOS(C)(=O)=O` was tested, and the outcome was “inactive”. In the case of `CCCCN(CCCC)C(=O)N(CCCC)CCCC`, the AC50 is reported as 8.66 µM (active). With `Cc1cc(CCC(=O)OCCOCCOCCOC(=O)CCc2cc(C)c(O)c(C(C)(C)C)c2)cc(C(C)(C)C)c1O` the outcome was “inactive”.
